Source: PubChem BioAssay
HT1080-NT tox: kills 2HG-producing HT-1080-NT fibrosarcoma cells. HT-1080-NT fibrosarcoma viability, CellTiter-Glo ATP luminescence, 48 h. Potency, µM (highest dose often 46.1 µM), most hits filed as cytotoxic. 360,000 tested, 1.6% active. AID 686970;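 further: NT is the 2HG producing partner of a matched IDH1 knockdown line; nearly all actives have a fitted effect of over 55% in size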
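Viability of the 2HG-overproducing fibrosarcoma line after 48 hours of compound exposure at 37 degrees C was determined by luminescence with CellTiter-Glo, and concentration-effect curves were then fitted and categorized.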
HT1080 IDH1KD tx: kills HT-1080 cells with IDH1 knockdown. HT-1080 IDH1 knockdown viability, ATP luminescence, 48 h. Potency, µM (highest dose often 46.1 µM), hits mostly cytotoxic. 360,000 tested, 2% active. AID 686971
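HT-1080-IDH1KD cells (IDH1 knocked down), 750/well in RPMI with 5% FBS, treated with compound 48 h at 37 degrees C. Viability by CellTiter-Glo luminescence, normalised to DMSO and no-cell wells; concentration-response curves classed.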
KB-3-1 tox: kills parental KB-3-1 adenocarcinoma cells | KB-3-1 viability, CellTiter-Glo ATP luminescence, 72 h | Potency, µM (series often up to 46.1 µM), actives largely listed as cytotoxic | 400,000 tested, 1.4% active | AID 1347075; further: nearly all actives have a fitted effect of over 60% in size
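KB-3-1 cells, DMEM (no phenol red) + 10% FBS; compound by pin transfer, 72 h, 37 °C. Readout: CellTiter-Glo luminescence after 10 min. Data normalized, curve-fitted.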
KB-V1 cytotox: kills drug-selected multidrug resistant KB-V1 cells | KB-V1 MDR cells viability, CellTiter-Glo, 72 h | 400,000 tested, 3.4% active | Potency, µM (doses to about 46.1 µM), hits mostly cytotoxic; further: nearly all actives have a fitted effect of over 60% in size
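Compound-treated KB-V1 multidrug-resistant cells, 72 h, 37 degrees C; viability by CellTiter-Glo. Fitted qHTS curves give the values.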
IL1B secr inh: inhibitors of inflammasome signaling (IL-1 beta secretion). 360,000 tested, 4.7% active. AID 743279. THP-1 LPS/ATP IL-1B secretion, AlphaLISA, 16 h; stronger effect = lower value. activity change, % at 57.5 µM; in the data active means activity change below about -50%; inconclusive means mostly about -30% to -49%
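THP-1 cells pretreated 1 hr with compounds (up to 57.5 uM final), then stimulated with LPS (250 ng/mL final) plus ATP (1.25 mM final); secreted IL-1B measured by AlphaLISA after 16 hr, decreased signal indicating inhibition.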
Each line names hits and unclear results; the compound was inactive in the other large screens. Shown are actives, neighbours in structure and some others; about 8.8% of the full set was active somewhere. Unless noted, the call rests on the fitted dose curve; in most records, active means well fitted curve in the direction sought with a large enough effect; inconclusive means small, poorly fitted or top-dose-only effect, or another doubt; inactive means no such curve, though single readings can be large; an effect the other way counts as inactive or inconclusive.

COc1cccc(CN2CCC2(C)C(=O)Nc2ccc(C)c(O)c2)c1F (stereo not drawn)	HT1080-NT tox inconclusive, HT1080 IDH1KD tx inconclusive, KB-V1 cytotox inconclusive, IL1B secr inh -52
Cc1ccc(N(C)C(=O)CN(C)S(=O)(=O)c2ccc3c(c2)n(C)c(=O)c(=O)n3C)cc1	none
Cc1ccc(OCC(=O)Nc2ccccc2N2CCOCC2)c(C)c1	none
Cc1ccc(-c2cc(C(=O)N3CCN(S(=O)(=O)c4ccc(Br)s4)CC3)[nH]n2)cc1C	none (no result: HT1080-NT tox, HT1080 IDH1KD tx, IL1B secr inh)
Cc1ccc(CN2CCN(Cc3cccc4nccnc34)CC2CCO)cc1 (stereo not drawn)	none
Cc1cc(C(=O)N2CCC(Cc3ccccc3)CC2)c(C)o1	IL1B secr inh -87
NC(=O)c1ccc(Oc2cccc3cccnc23)c([N+](=O)[O-])c1	none
O=C(O)Cc1sc(Nc2cccc3ccccc23)nc1-c1ccc(Cl)cc1	HT1080-NT tox 11.6µM
CSc1sc(C(=O)NCC2CC2)cc1S(=O)(=O)C(C)C	none
O=C(CCl)N=c1sccn1Cc1cccc2ccccc12	HT1080-NT tox inconclusive, HT1080 IDH1KD tx 18µM, KB-3-1 tox inconclusive, KB-V1 cytotox inconclusive, IL1B secr inh -102
COc1ccc(C(=O)C2CCCN(Cc3ccc(C#CCCO)cc3)C2)cc1F (stereo not drawn)	IL1B secr inh -53.1
CC1CCN(C2=NC(=O)/C(=C/c3ccccc3F)S2)CC1	IL1B secr inh -99.2
COc1ccc2oc(C(=O)OC(C)C(=O)NC3(C#N)CCCCC3)c(C)c2c1 (stereo not drawn)	none
CC(C)c1ccc(NC(=O)c2snc3ccc(Cl)cc23)cc1	HT1080 IDH1KD tx inconclusive, KB-3-1 tox 0.0517µM, KB-V1 cytotox inconclusive
COC(=O)c1ccc(CCc2cc(O)ccc2O)cc1	HT1080-NT tox 25.9µM, HT1080 IDH1KD tx inconclusive, KB-V1 cytotox inconclusive, IL1B secr inh inconclusive
Cc1nc2cc(NS(=O)(=O)c3c(C)c(C)cc(C)c3C)ccc2s1	HT1080-NT tox 13µM, HT1080 IDH1KD tx 13µM, KB-3-1 tox 13µM, KB-V1 cytotox 11µM
CCCCOc1ccc(/C=C/C2=CC(C)(C)NC(=S)N2)cc1OCC	HT1080 IDH1KD tx inconclusive, IL1B secr inh inconclusive
CC1(C)SC(=S)N(/N=C/c2cccnc2)C1N(O)C(=O)Nc1ccccc1 (stereo not drawn)	none
COc1cccc(CN(C)CC(=O)Nc2ccccc2C(C)C)c1	KB-V1 cytotox inconclusive
CCOc1ccc(S(=O)(=O)NCc2ccccn2)cc1NC(=O)c1ccccc1F	HT1080-NT tox 0.92µM, HT1080 IDH1KD tx inconclusive, KB-3-1 tox inconclusive, KB-V1 cytotox inconclusive
Cc1ccc(/C=C2\CCCC3=C2NC(=S)NC3c2ccc(C)cc2)cc1 (stereo not drawn)	KB-3-1 tox inconclusive, KB-V1 cytotox 16µM
COc1ccc(/C=C/C(=O)N2CCN(C)CC2)cc1S(=O)(=O)N1CCCCC1	none
Cc1cc(OCCOCCNC(C)C)cc(C)c1Cl	HT1080-NT tox inconclusive, HT1080 IDH1KD tx inconclusive, KB-3-1 tox inconclusive, KB-V1 cytotox inconclusive
COc1ccc(OC)c2sc(N(CCCN(C)C)C(=O)CCS(=O)(=O)c3ccccc3)nc12	HT1080 IDH1KD tx inconclusive, KB-3-1 tox 16µM, KB-V1 cytotox inconclusive, IL1B secr inh -107
CCCSC(=S)c1c(C)[nH]n(-c2ccccc2)c1=O	HT1080-NT tox inconclusive, HT1080 IDH1KD tx 13µM, KB-3-1 tox inconclusive, KB-V1 cytotox inconclusive
CCN1C/C(=C\c2cccc([N+](=O)[O-])c2)C(=O)/C(=C/c2cccc([N+](=O)[O-])c2)C1	HT1080-NT tox 4.1µM, HT1080 IDH1KD tx 2.3µM, KB-3-1 tox 0.92µM, KB-V1 cytotox inconclusive, IL1B secr inh -104
COc1ccc(-c2nnn(CC(=O)N(CC(=O)NC3CCCC3)Cc3cccs3)n2)cc1OC	KB-V1 cytotox 12µM
O=C(Nc1nc2c(F)cc(F)cc2s1)c1ccc(S(=O)(=O)N2CCc3ccccc32)cc1	KB-3-1 tox inconclusive (no result: HT1080-NT tox, HT1080 IDH1KD tx, IL1B secr inh)
Cc1nc2c(sc3nc4c(cc32)COC(C)(C)C4)c(=O)n1Cc1ccccc1	KB-V1 cytotox 5.2µM
CCN1CCN(C(c2cccc(F)c2)c2c(O)cc(C)n(CCOC)c2=O)CC1 (stereo not drawn)	none (no result: HT1080-NT tox, HT1080 IDH1KD tx, IL1B secr inh)
COc1ccccc1C(=O)C1CCCN(C(=O)CN2CCCCC2=O)C1 (stereo not drawn)	none
O=S(=O)(NC1c2cccc3cccc(c23)C1N1CCNCC1)c1ccc(Cl)cc1 (stereo not drawn)	HT1080-NT tox 18µM, HT1080 IDH1KD tx 21µM, KB-3-1 tox inconclusive, IL1B secr inh -60
Cc1cccc(Cn2c(C)c(C)c3cc(C(=O)NCc4ccco4)ccc32)c1	KB-3-1 tox inconclusive (no result: HT1080-NT tox, HT1080 IDH1KD tx, IL1B secr inh)
Cc1cccc(S(=O)(=O)N/N=c2\sc3ccccc3n2C)c1	none
Cn1c(=O)c2c(nc(C3CC4C5CCC(C5)C4C3)n2C)n(C)c1=O (stereo not drawn)	KB-V1 cytotox 15µM
CCN(CC)c1c(C)nc2ccc(C(=O)N3CCN(C(=O)c4ccco4)CC3)cn12	none
O=c1c(C=NCc2cccnc2)c(C(F)(F)F)[nH]n1-c1nc2ccccc2s1	HT1080 IDH1KD tx inconclusive
N#C/C(=C\c1ccccc1[N+](=O)[O-])C(=O)NC1CCCCC1	HT1080-NT tox inconclusive, HT1080 IDH1KD tx 18.4µM, KB-3-1 tox inconclusive, IL1B secr inh -71.5
N#Cc1cccc(S(=O)(=O)NCC(=O)NCc2ccc3c(c2)OCO3)c1	none
COc1ccc(S(N)(=O)=O)cc1C(=O)OCC(=O)N1CC(=O)Nc2ccccc21	none
CCn1c2ccc(C)cc2c2nnc(SCCN3CCCCC3)nc21	HT1080-NT tox inconclusive, HT1080 IDH1KD tx 23µM, IL1B secr inh -66
CCCCCN1CC(=O)N2Cc3[nH]c4ccccc4c3C[C@H]2C1=O	IL1B secr inh -58.9
